Reference: PubChem BioAssay (NCATS)
Where “and” joins values, the source holds several entries; their conditions need not be identical. Equal entries are not always repeated. Inconclusive results are not listed. A number with no mark means an inactive call. Calls of active or inactive are those of the source. Calls follow the shape of the full dose curve.

Tests used:
[1] = target: Bile acid receptor (Homo sapiens) (UniProt Q96RI1); assay: qHTS assay for small molecule agonists of farnesoid X receptor signaling (AID 588527); conditions: HEK293T FXR-UAS-bla, beta-lactamase ratio, 16 h; activation: active compounds read high;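 also: series mostly up to about 77 µM; 0% = vehicle basal and 100% = reference agonist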
Bile acid receptor (Homo sapiens), sequence (Q96RI1 whole entry, looked up): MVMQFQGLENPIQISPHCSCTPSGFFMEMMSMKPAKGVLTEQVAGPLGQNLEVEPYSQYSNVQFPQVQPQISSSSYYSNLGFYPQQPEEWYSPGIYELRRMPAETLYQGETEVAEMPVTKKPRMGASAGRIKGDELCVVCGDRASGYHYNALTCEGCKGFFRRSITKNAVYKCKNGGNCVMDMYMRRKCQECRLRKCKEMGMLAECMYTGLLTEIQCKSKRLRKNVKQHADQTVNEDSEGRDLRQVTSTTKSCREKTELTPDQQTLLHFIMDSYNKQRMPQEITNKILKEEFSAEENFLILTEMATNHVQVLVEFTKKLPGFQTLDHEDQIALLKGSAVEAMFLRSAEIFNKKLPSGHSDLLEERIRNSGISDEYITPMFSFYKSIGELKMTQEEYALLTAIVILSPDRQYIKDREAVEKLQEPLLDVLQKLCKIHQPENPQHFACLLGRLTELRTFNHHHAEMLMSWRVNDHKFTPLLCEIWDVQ
Outline: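 Agonist-mode beta-lactamase reporter in GeneBLAzer FXR-UAS-bla HEK293T cells, titration up to 92 uM, 16 h exposure at 37 C, CCF4 fluorescence. Response scaled to DMSO (0%) and 100 uM chenodeoxycholic acid (100%), then Hill-fitted for EC50 and efficacy.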

[2] = target: Peroxisome proliferator-activated receptor delta (Homo sapiens) (UniProt Q03181); assay: qHTS assay for small molecule agonists of peroxisome proliferator-activated receptor delta signaling (AID 588534);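 also: 0% = DMSO basal wells and 100% = positive control agonist at 10 µM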
Peroxisome proliferator-activated receptor delta (Homo sapiens), sequence (Q03181 whole entry, looked up): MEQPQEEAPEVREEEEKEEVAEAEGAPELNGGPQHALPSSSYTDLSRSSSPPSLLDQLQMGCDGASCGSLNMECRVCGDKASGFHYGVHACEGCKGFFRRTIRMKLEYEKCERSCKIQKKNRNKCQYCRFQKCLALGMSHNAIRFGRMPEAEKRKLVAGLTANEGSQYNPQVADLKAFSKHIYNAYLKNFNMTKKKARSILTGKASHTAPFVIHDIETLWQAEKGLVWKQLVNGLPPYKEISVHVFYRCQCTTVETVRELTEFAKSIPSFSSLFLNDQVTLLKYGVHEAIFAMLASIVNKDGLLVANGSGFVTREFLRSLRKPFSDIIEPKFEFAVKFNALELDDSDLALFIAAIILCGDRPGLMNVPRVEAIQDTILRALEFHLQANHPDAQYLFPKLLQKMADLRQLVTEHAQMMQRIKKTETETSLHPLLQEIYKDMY
Outline: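 Agonist-mode beta-lactamase reporter readout (CCF4 dye, 2 h at RT) after 18 h at 37 °C exposure to a titration; Hill-equation fitting gave EC50 and maximal response.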

Row | Structure (SMILES) | activation [1] | outcome [2]
1 | Cc1ccccc1C#N | -0.262% | inactive
2 | COC(=O)c1ccc(CNS(C)(=O)=O)cc1S(=O)(=O)NC(=O)Nc1nc(OC)cc(OC)n1 | -2.61% | inactive
3 | COC(C)=O | -0.0908% | inactive
4 | C/C=C1\CC2C=CC1C2 (stereo not given) | 0.0193% | inactive
5 | C=CC(=O)CC | 3.81% | inactive
6 | COC(=O)c1ccc(C=O)cc1 | 0.0505% and 0.394% | inactive
7 | CCCCC(C=O)CC (stereo not given) | -2.35% | inactive
8 | CCCCOCC(C)OCC(C)O (stereo not given) | 5.12% | inactive
9 | O=C(O)c1c(Cl)cccc1Cl | 2.87% | inactive
10 | CCCCC(CC)COS(=O)(=O)O (stereo not given) | 1.45% | inactive
11 | CC(C)[C@@H]1CC[C@@H](C)C[C@H]1O | 0.612% | inactive
12 | Cn1sccc1=O | 1.01% | inactive
13 | CCOc1cc(OCC)c(C(C)=O)cc1OCC | 0.582% | inactive
14 | CC(=O)CC(=O)Nc1ccccc1 | 0.0824% and -0.252% | inactive
15 | O=S(=O)(O)c1ccc(N=Nc2cc(S(=O)(=O)O)c3ccccc3c2O)c2ccccc12 | 2.06% | inactive
16 | O=C1OC(O)C(C(Cl)Cl)=C1Cl (stereo not given) | 16.6% | inactive
17 | CNC(=O)c1ccccc1 | 3.12% | inactive
18 | Nc1cccc([N+](=O)[O-])c1 | -0.749% | inactive
19 | C=CC(=O)NC(C)C | -0.191% | inactive
20 | CNc1ccc(O)cc1 | 3.85% | inactive

Row | Structure (SMILES) | activation [1] | outcome [2]
21 | O=C1OC(=O)c2ccccc21 | 1.95% | inactive
22 | CC1(C)C(=O)N(Br)C(=O)N1Br | 1.27% | inactive
23 | CCCCC(CC)COCCCN (stereo not given) | -0.0297% | inactive
24 | CCCCCCc1ccc(-c2ccc(C#N)cc2)cc1 | -1.9% | inactive
25 | Cc1ccc(C(=O)O)cc1 | -1.14% | inactive
26 | Cl[Si](Cl)(Cl)c1ccccc1 | 0.575% | inactive
27 | Cc1c(N)cccc1Cl | -0.769% | inactive
28 | CC(O)CC(C)O (stereo not given) | -1.48% | inactive
29 | Nc1cnn([C@@H]2O[C@H](CO)[C@@H](O)[C@H]2O)c(=O)n1 | -2.94% | inactive
30 | Nc1c(Cl)cc(Cl)cc1Cl | 0.611% | inactive
31 | C1=C/CC/C=C/CC/C=C/CC/1 | -1.27% | inactive
32 | Oc1cccc(Nc2ccccc2)c1 | 0.64% | inactive
33 | CC(/C=C/C=C(C)/C=C/C(=O)O)=C\C=C\C=C(C)\C=C\C=C(C)\C=C\C(=O)O | 3.47% | inactive
34 | Cc1ccc(Cl)cc1 | -1.75% | inactive
35 | CNc1nc(=O)n(C2CCCCC2)c(=O)n1C | -6.04% | inactive
36 | CCCCOCCOCCOC(=O)CCCCC(=O)OCCOCCOCCCC | 3.42% | inactive
37 | Nc1cc(Cl)nc(C(=O)O)c1Cl | -2.93% | inactive
38 | CC(C)c1cccc(C(C)C)c1 | -1.96% | inactive
39 | CC(COCC(C)OC(=O)c1ccccc1)OC(=O)c1ccccc1 (stereo not given) | 3.09% | inactive
40 | Oc1c(Cl)cc(Cl)c(Cl)c1Cl | -1.79% and -2.07% | inactive

Row | Structure (SMILES) | activation [1] | outcome [2]
41 | Nc1ccc(Cl)cc1Cl | 0.621% and -4.4% | inactive
42 | C=C(C)C(=O)OCCCCCC | -1.11% | inactive
43 | C=CC(=O)OCCCC | -3.45% | inactive
44 | Cc1ccc(C)c(N)c1 | -1.33% | inactive
45 | C=CC(=O)OCC[N+](C)(C)C | -2.87% | inactive
46 | C1OCOCO1 | -0.63% | inactive
47 | Cc1ncc[nH]1 | -1.48% | inactive
48 | C[Si]1(C)O[Si](C)(C)O[Si](C)(C)O[Si](C)(C)O1 | -3.3% | inactive
49 | CN(C)CCCNCCCN | 2.54% | inactive
50 | CC(C)(C)[C@H](O)[C@H](Cc1ccc(Cl)cc1)n1cncn1 | -2.05% and 0.498% | inactive
51 | O=C=Nc1ccc(Cc2ccc(N=C=O)cc2)cc1 | 3.57% and 0.965% | inactive
52 | Cc1ccc(Cl)cc1N | -2.98% | inactive
53 | O=[N+]([O-])c1cccc(Cl)c1Cl | -2.65% and -2.56% | inactive
54 | CNc1nc(=O)n(C2CCC(O)CC2)c(=O)n1C (stereo not given) | 2.07% | inactive
55 | C=Cc1ccc(P(c2ccccc2)c2ccccc2)cc1 | -1.25% | inactive
56 | CCc1ccccc1O | -1.44% | inactive
57 | BrC/C=C/CBr | 1.2% | inactive
58 | C=CC(C)(O)CC/C=C(\C)CCC=C(C)C (stereo not given) | 0.971% | inactive
59 | CC(=O)OC1CC(C)OC(C)O1 (stereo not given) | -3.17% and -0.0131% | inactive
60 | C=Cc1ccccc1C=C | -0.167% | inactive
